Source: the supplement of paper PMC11732987, “Enantioselective OTUD7B fragment discovery through chemoproteomics screening and high-throughput optimisation” (Communications Chemistry, 2025)

How the values were obtained:
Experiment in all cases: log2 ratio of Biotin-Ahx-Ub-VS probe labelling (compound/DMSO); higher = less target engagement, active = hit call of the paper (q ≤ 0.05, log2 ratio ≤ -1)
Settings in all cases: treatment time: 3 h
[1] = compound: CCC1N(CCc2sccc12)C(=O)CCl
In short: (§1)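 HEK293T lysate (495 µg per sample, in Tris/CHAPS/IGEPAL buffer with protease inhibitors) was treated in triplicate with compound at 50 or 200 µM or with DMSO for 3 h. It was then treated with Biotin-Ahx-Ub-VS (0.5 µM final) for 1 h. Labelled DUBs were NeutrAvidin-enriched, digested with LysC and trypsin, and run by diaPASEF LC-MS/MS. Median-normalised label-free quantities gave average log2 ratios compound/DMSO by unpaired t-test, using proteins with ≥2 unique peptides.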

[2] = compound: CN1c2ccccc2C(CS1(=O)=O)NC(=O)CCl
In short: as §1

[3] = compound: Cl.ClCC(=O)N1CCc2ncncc2C1
In short: as §1

[4] = compound: Cl.Cn1ncc2C(CCCc12)NC(=O)CCl
In short: as §1

[5] = compound: ClCC(=O)NC1CCOc2ccccc12
In short: as §1

[6] = compound: ClCC(=O)NC1CCCc2ccccc12
In short: (§2)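 The values are mean compound-versus-vehicle ratios derived by unpaired t-test. For 3 h, triplicate HEK293T lysate samples (495 µg each) were treated with compound at a series of concentrations or with vehicle, after which Biotin-Ahx-Ub-VS was added to 0.5 µM final for 1 h. Labelled deubiquitinases were enriched with NeutrAvidin, digested with LysC and trypsin, and analysed by diaPASEF LC-MS/MS. Ratios are log2 values from global-median-normalised Spectronaut label-free quantities, using proteins with two or more unique peptides.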

[7] = compound: ClCC(=O)N[C@@H]1CCCc2ccccc12
In short: as §2

[8] = compound: ClCC(=O)N[C@H]1CCCc2ccccc12
In short: as §2

[9] = compound: CCC1N(CCc2cc(OC)c(Cl)cc12)C(=O)CCl
In short: as §1

[10] = compound: CCCC1N(CCc2cc(OC)c(OC)cc12)C(=O)CCl
In short: as §1

Measured: log2 ratio of Biotin-Ahx-Ub-VS probe labelling

UCHL5 (UniProt Q9Y5K5)
Chain of UniProt Q9Y5K5 (Q9Y5K5 whole entry): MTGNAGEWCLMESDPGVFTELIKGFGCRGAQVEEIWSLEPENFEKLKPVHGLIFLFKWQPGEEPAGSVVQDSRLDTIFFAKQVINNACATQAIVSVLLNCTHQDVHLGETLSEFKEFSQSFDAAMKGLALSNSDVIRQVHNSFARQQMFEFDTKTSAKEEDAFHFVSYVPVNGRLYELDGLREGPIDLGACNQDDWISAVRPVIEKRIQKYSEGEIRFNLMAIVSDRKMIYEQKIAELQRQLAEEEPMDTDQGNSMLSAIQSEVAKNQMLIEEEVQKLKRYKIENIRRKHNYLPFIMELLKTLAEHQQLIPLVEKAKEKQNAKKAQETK
inactive: [1]; compound concentration: 50uM -0.261 | [1]; compound concentration: 200uM -0.413 | [2]; compound concentration: 50uM -0.312 | [2]; compound concentration: 200uM -0.412 | [3]; compound concentration: 50uM -0.053 | [3]; compound concentration: 200uM -0.389 | [4]; compound concentration: 50uM 0.0591 | [4]; compound concentration: 200uM -0.0343 | [5]; compound concentration: 50uM -0.0586 | [5]; compound concentration: 200uM -0.0877 | [6]; compound concentration: 0.78uM -0.151 | [6]; compound concentration: 1.56uM -0.0693 | [6]; compound concentration: 3.13uM -0.187 | [6]; compound concentration: 6.25uM -0.075 | [6]; compound concentration: 12.5uM -0.156 | [6]; compound concentration: 25uM -0.346 | [6]; compound concentration: 50uM -0.111 | [6]; compound concentration: 100uM -0.166 | [6]; compound concentration: 200uM -0.211 | [7]; compound concentration: 0.78uM -0.425 | [7]; compound concentration: 1.56uM -0.183 | [7]; compound concentration: 3.13uM -0.22 | [7]; compound concentration: 6.25uM -0.255 | [7]; compound concentration: 12.5uM -0.281 | [7]; compound concentration: 25uM -0.176 | [7]; compound concentration: 50uM -0.209 | [7]; compound concentration: 100uM -0.17 | [7]; compound concentration: 200uM -0.35 | [8]; compound concentration: 0.78uM -0.162 | [8]; compound concentration: 1.56uM -0.217 | [8]; compound concentration: 3.13uM -0.188 | [8]; compound concentration: 6.25uM 0.0176 | [8]; compound concentration: 12.5uM -0.23 | [8]; compound concentration: 25uM -0.161 | [8]; compound concentration: 50uM -0.0913 | [8]; compound concentration: 100uM -0.178 | [8]; compound concentration: 200uM -0.266 | [9]; compound concentration: 50uM -0.0479 | [9]; compound concentration: 200uM -0.725 | [10]; compound concentration: 50uM -0.464 | [10]; compound concentration: 200uM -0.644

USP8 (UniProt P40818)
Chain of UniProt P40818 (P40818 whole entry): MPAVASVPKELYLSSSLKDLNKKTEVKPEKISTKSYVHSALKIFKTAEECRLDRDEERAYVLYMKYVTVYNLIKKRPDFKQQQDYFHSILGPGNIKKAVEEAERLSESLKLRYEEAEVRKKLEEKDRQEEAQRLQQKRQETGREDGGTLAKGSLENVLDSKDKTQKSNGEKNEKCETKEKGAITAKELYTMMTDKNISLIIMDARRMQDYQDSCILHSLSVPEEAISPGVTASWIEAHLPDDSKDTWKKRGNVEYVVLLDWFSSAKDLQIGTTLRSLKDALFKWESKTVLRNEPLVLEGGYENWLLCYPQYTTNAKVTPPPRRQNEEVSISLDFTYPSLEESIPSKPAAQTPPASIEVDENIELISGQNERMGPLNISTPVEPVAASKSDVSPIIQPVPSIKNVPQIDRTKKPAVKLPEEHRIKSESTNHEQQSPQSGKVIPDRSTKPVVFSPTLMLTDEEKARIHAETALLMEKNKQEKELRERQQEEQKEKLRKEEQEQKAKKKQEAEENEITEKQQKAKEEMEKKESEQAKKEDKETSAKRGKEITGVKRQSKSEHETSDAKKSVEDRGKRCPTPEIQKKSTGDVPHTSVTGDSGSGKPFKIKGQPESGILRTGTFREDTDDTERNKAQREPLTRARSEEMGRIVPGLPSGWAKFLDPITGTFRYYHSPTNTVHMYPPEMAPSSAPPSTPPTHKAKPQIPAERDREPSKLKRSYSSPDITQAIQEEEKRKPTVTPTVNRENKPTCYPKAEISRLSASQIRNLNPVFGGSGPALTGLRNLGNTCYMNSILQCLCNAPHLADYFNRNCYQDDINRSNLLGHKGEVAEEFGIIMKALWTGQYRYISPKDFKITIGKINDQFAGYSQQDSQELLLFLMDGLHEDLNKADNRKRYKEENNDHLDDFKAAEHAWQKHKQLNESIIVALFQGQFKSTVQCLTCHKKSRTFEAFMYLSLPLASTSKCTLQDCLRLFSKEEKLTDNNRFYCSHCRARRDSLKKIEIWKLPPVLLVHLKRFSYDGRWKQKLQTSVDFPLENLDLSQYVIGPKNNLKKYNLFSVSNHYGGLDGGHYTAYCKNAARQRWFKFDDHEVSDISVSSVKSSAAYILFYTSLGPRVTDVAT
inactive: [1]; compound concentration: 50uM -0.18 | [1]; compound concentration: 200uM -0.116 | [2]; compound concentration: 50uM -0.21 | [2]; compound concentration: 200uM -0.21 | [3]; compound concentration: 50uM -0.0841 | [3]; compound concentration: 200uM -0.378 | [4]; compound concentration: 50uM -0.0611 | [4]; compound concentration: 200uM 0.0851 | [5]; compound concentration: 50uM -0.212 | [5]; compound concentration: 200uM -0.0542 | [6]; compound concentration: 0.78uM -0.0473 | [6]; compound concentration: 1.56uM 0.0438 | [6]; compound concentration: 3.13uM -0.127 | [6]; compound concentration: 6.25uM -0.0217 | [6]; compound concentration: 12.5uM -0.0947 | [6]; compound concentration: 25uM -0.0983 | [6]; compound concentration: 50uM -0.0766 | [6]; compound concentration: 100uM -0.0121 | [6]; compound concentration: 200uM -0.102 | [7]; compound concentration: 0.78uM -0.0947 | [7]; compound concentration: 1.56uM -0.0445 | [7]; compound concentration: 3.13uM -0.000329 | [7]; compound concentration: 6.25uM -0.0324 | [7]; compound concentration: 12.5uM -0.0744 | [7]; compound concentration: 25uM -0.057 | [7]; compound concentration: 50uM -0.0549 | [7]; compound concentration: 100uM -0.0496 | [7]; compound concentration: 200uM -0.123 | [8]; compound concentration: 0.78uM -0.131 | [8]; compound concentration: 1.56uM -0.0656 | [8]; compound concentration: 3.13uM -0.0464 | [8]; compound concentration: 6.25uM 0.0547 | [8]; compound concentration: 12.5uM 0.00701 | [8]; compound concentration: 25uM -0.0406 | [8]; compound concentration: 50uM 0.000255 | [8]; compound concentration: 100uM -0.0245 | [8]; compound concentration: 200uM -0.143 | [9]; compound concentration: 50uM -0.0467 | [9]; compound concentration: 200uM -0.231 | [10]; compound concentration: 50uM -0.414 | [10]; compound concentration: 200uM -0.636
